Assay outcomes as filed in PubChem.
Beta2AR agonist: activates human beta-2 adrenergic receptor causing internalization | Am2.2-beta2AR cells, FAP receptor internalization, flow cytometry | actives 0.43% (n = 340,000) | response, % (no concentration beside the values) | P07550;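 active = response above a set limit, near 3 SD of response in nonfluorescent compounds, cut at about 42% in these data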
Target sequence (P07550 whole entry, looked up): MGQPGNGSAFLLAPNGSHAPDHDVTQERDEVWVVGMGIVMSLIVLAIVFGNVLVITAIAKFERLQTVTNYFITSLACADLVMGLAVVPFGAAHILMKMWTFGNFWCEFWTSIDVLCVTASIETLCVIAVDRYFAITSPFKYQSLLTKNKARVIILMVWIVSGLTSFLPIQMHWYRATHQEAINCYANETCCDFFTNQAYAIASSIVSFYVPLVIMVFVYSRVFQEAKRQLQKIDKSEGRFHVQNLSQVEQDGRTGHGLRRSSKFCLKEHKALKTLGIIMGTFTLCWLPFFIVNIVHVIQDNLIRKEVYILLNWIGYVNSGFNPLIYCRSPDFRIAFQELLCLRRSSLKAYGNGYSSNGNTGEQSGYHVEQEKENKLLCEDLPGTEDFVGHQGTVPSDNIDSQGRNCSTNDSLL
TLR9-MyD88 inh: inhibitors of human TLR9-MyD88 binding; inhibition, % at 4.98 µM; AID 504734; CHO BLA complementation TLR9-MyD88, CCF4 FRET ratio; actives 0.21% (n = 340,000); Q9NR96+Q99836;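 active = inhibition above the mean over all tested compounds plus 3 SD, cut at about 21% in these data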;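 note: 0% = DMSO only wells and 100% = clavulanate BLA inhibitor control wells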
NOD2-RIPK2 inh: NOD2-RIPK2 protein interaction inhibition. CHO BLA complementation NOD2-RIPK2, CCF4 ratio. inhibition, % at 4.98 µM. actives 0.38% (n = 360,000); in the data active = inhibition above about 21%;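 note: 0% = vehicle only and 100% = reference blocker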
NTR1 ag: NTR1 (human) agonism | actives 0.17% (n = 330,000) | AID 493036 | P30989 | activation, % at 20 µM | NTR1-U2OS beta-arrestin-GFP spot imaging, agonist mode;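 active = activation at or above 40% of the spot to cytoplasm intensity ratio, with at least 20 cells analyzed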;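 note: 0% = DMSO without peptide and 100% = 100 nM NTR1 peptide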
TLR4 MyD88 comp: blocks binding of human TLR4 to MyD88. actives 0.18% (n = 200,000). inhibition, % at 8.4 µM. O00206+Q99836. HeLa CL3-4 TLR4/MyD88 BLA complementation, FRET ratio; in the data active = inhibition above about 25%;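 note: 0% = vehicle and 100% = reference inhibitor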
Bfl-1 A1 inh: inhibitors of the anti-apoptotic protein A1, read as caspase activation. caspase activation, % (test concentration not listed). MEF A1-2A-BIM cells, Caspase-Glo 3/7 luminescence, 3 h; percent of clofoctol response, vehicle zero. AID 2462. actives 0.066% (n = 330,000);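 active = over half of replicate activation scores above 10%, or exactly half above 10 with the replicate mean above 10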
B2AR ag CP1: human beta-2 adrenergic receptor agonism, cherry pick; AID 540358; Am2.2-beta2AR cells, FAP surface receptor, flow cytometry; hits give low values; shares compounds with Beta2AR agonist; percent response (surface receptor), % at 10 µM; actives 25% (n = 1,100);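 active = surface receptor percent response at or below 58%, roughly 3 SD from nonfluorescent compounds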
FAP fluor counter: counter-screen for beta-2AR agonists: fluorescence in Am2.2 cells; calls only at 10 µM; shares compounds with Beta2AR agonist; 1,100 tested, under 10 active; FAP fluorogen flow cytometry, fluorescence counterscreen; hits give low values;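 active = percent response below a set limit in fluorescence channel 1 and below 50% in channel 8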
* marks the source's active call; other numbers are inactive results; i = inactive; u = inconclusive; x = no result shown. Compounds with a hit are over-represented: about 0.97% of the library has one in this group of screens.

SMILES | Beta2AR agonist | TLR9-MyD88 inh | NOD2-RIPK2 inh | NTR1 ag | TLR4 MyD88 comp | Bfl-1 A1 inh | B2AR ag CP1 | FAP fluor counter
O=Cc1cccn1Cc1ccc(Cl)cc1Cl | 8 | 1 | -3 | -1 | 2 | 0 | x | x
Cc1cccc(NC(=O)N2CCC(C(=O)c3ccc(F)cc3)CC2)c1 | 75* | 3 | 0 | 0 | x | 0 | 105 | i
O=C(c1cccc(Cl)c1)N1CCC(C(=O)N2CCN(Cc3ccccc3)CC2)CC1 | 79* | -6 | -1 | 2 | x | 0 | 25* | i
NC(=S)N=Nc1c(O)n(Cc2ccccc2)c2ccccc12 | -7 | 2 | -8 | 8 | -15 | 0 | x | x
COc1ccccc1C(=O)Nc1ccc2c(c1)nc(CN1CCN(C(C)=O)CC1)n2C | 53* | 7 | -2 | -1 | 0 | 0 | 113 | i
COc1cc2c(cc1OC)CN(Cc1ccc(C)s1)CC2 | -4 | -7 | -10 | 0 | -16 | 0 | x | x
C[C@@H]1CC[C@H](Cc2ccc(-n3cccc3)cc2)N1C(=O)OC(C)(C)C | x | 6 | 2 | x | x | x | 97 | i
O=c1cc(-c2ccc(Cl)cc2)oc(=O)[nH]1 | 5 | -5 | 1 | 4 | x | u | x | x
c1coc(Cn2c(SCc3nc4ccccc4[nH]3)nnc2-c2cccs2)c1 | -7 | 3 | 5 | 0 | 2 | -1 | x | x
c1ccc(-c2nccc(-c3ccc(-n4cnc5ccccc54)cc3)n2)cc1 | 71* | 4 | -10 | 8 | 3 | 0 | 96 | i
CC(C)C[C@H]1CNC(=S)N1C[C@H]1CCCN1C[C@H](Cc1ccc(O)cc1)N1C[C@H](Cc2ccc(O)cc2)N(CC2CCCCCC2)C1=S | x | x | -2 | x | x | x | x | x
CC(=O)Nc1ccc(NC(=O)CSc2ncc(C(=O)Nc3ccc(F)cc3)c(=O)n2C)cc1 | 1 | 1 | -6 | 2 | x | -8 | x | x
CCN(CC)/C(=N/S(=O)(=O)c1ccc(C)cc1)c1ccccc1 | 78* | 5 | -4 | 3 | 9 | 0 | 110 | i
Nc1nc(NCCO)nc(N2CCCCCC2)c1[N+](=O)[O-] | -3 | -3 | -5 | 0 | x | 2 | x | x
O=C(Nc1ccc(-c2nc3ncccc3o2)cc1)c1ccc([N+](=O)[O-])o1 | 53* | -3 | -12 | 15 | x | 0 | 28* | i
Cc1[nH]nc(S(=O)CC(=O)O)c1[N+](=O)[O-] (stereo not given) | 4 | -2 | -10 | 1 | 17 | -1 | x | x
CC1CCN(S(=O)(=O)c2ccc(C(=O)Nc3nnc(-c4ccco4)o3)cc2)CC1 | 51* | 7 | -6 | 1 | x | 0 | 97 | i
CCn1nc(NS(=O)(=O)c2ccccc2)c2cc3ccccc3nc21 | 3 | -4 | -15 | 1 | x | 2 | x | x
Cc1noc2ncnc(Oc3ccccc3)c12 | 0 | -6 | 5 | -1 | -7 | 1 | x | x
COc1ccc(Cn2nc(-c3ccccc3)c(N3CCCCC3)cc2=O)cc1 | 108* | 1 | 2 | 3 | 2 | 0 | 38* | i
Cc1cccc(NC(=O)[C@@H]2CCCN2C2=NS(=O)(=O)c3ccccc32)c1C | -4 | 3 | -6 | -1 | x | 1 | x | x
CC(NC(=O)c1cc(COc2ccc3ncccc3c2)on1)c1ccc(F)cc1 (stereo not given) | 45* | -5 | 5 | 0 | x | 0 | 57* | i
O=C(Nc1ccc(F)cc1)c1nc[nH]c1C(=O)Nc1ccc([N+](=O)[O-])cc1 | -8 | 1 | 2 | 3 | 17 | 1 | x | x
COc1ccc(-c2cc(C)no2)cc1S(=O)(=O)N1CCOc2ccc(Cl)cc21 | 46* | -11 | 5 | 5 | x | -2 | 121 | i
Nc1c(C(=O)Nc2ccccc2)sc2nc3c(c(-c4ccco4)c12)CCC3 | 17 | 5 | 12 | 10 | 8 | 0 | x | x
SMILES | Beta2AR agonist | TLR9-MyD88 inh | NOD2-RIPK2 inh | NTR1 ag | TLR4 MyD88 comp | Bfl-1 A1 inh | B2AR ag CP1 | FAP fluor counter
Cc1cccc(OCc2nc(C#N)c(NCCN(C)C)o2)c1 | -2 | 7 | -5 | -3 | -8 | 1 | x | x
Cc1ccccc1C(=O)OC1CCCN(C)C1 (stereo not given) | 49* | 4 | 2 | 2 | x | 1 | 90 | i
O=C(/C(=C/O)N=Nc1ccccc1)c1ccc(Cl)cc1 | 20 | 4 | -5 | 8 | -11 | 0 | x | x
O=C1CCN(Cc2nnnn2CC2CCCO2)c2ccccc2N1 (stereo not given) | 42* | 17 | -16 | -2 | -7 | 0 | 105 | i
CCc1ccc(CNC(=O)c2ccc(NC(=O)C3=CSCCO3)cc2)cc1 | 102* | 0 | -4 | 0 | x | 2 | 27* | i
OC(CNC1Cc2ccccc2C1)c1ccccc1 (stereo not given) | -10 | 2 | -7 | 0 | x | 0 | 123 | i
CC(=O)Nc1cc(C(=O)OC(C(=O)c2ccccc2)c2ccccc2)ccc1C (stereo not given) | 121* | -11 | -7 | 3 | 0 | 0 | 22* | i
CCOc1cc(CNCC(O)c2ccccc2)cc(Cl)c1OC (stereo not given) | 0 | -3 | -6 | -1 | -2 | 0 | 110 | i
O=C(CCNS(=O)(=O)c1ccc(Cl)cc1)NCc1ccccn1 | -12 | -9 | -7 | 0 | 1 | 0 | x | x
CC(C)Cn1c(N)c(C(=O)CSc2ncccn2)c(=O)n(C)c1=O | 10 | 7 | -3 | 1 | x | 0 | x | x
COc1ccc(CCNC(=O)/C=C/c2ccc3ccccc3n2)cc1OC | 7 | 12 | -8 | -1 | x | -6 | x | x
CCOC1=C2CN(S(=O)(=O)c3ccc(C)cc3)[C@H](c3ccccc3)C[C@@H]2N(S(C)(=O)=O)[C@H](c2ccccc2)C1 | x | x | -7 | x | x | x | x | x
CNC[C@H](NC[C@@H](NCCCc1ccccc1)c1ccccc1)[C@H](C)O | 55* | 0 | -5 | 0 | x | 1 | 107 | i
